According to PubChem BioAssay AID1159580 (chemical genetic matrix, 2015):
Among all 5,500 compounds or so, about 2,000 (36%) were called active. Not shown: some 18% with an inconclusive outcome. No stated cut-off is given here; in the data, active means normalized growth mostly below about 0.91 (no sharp cut-off); inconclusive means no clear call, values can overlap the other calls; inactive means mostly above about 0.92. The list shows a part of the results.

Assay: chemical genetic growth profiling, strain panel (AID 1159580);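 further: tested at 20 µM; growth read once vehicle control cultures reached saturation at 30 °C; 1 = growth at the plate median or of vehicle wells; lower values mean less growth of the strain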
Conditions: growth OD

Measured: normalized growth

Nc1c2ccccc2nc2ccccc12 (tested in a mixture with another compound)
inactive: S. cerevisiae deletion strains, locus YKL068W, active compounds read low 0.969 | S. cerevisiae deletion strains, locus YKR026C, strain gcn3, active compounds read low 0.957 | S. cerevisiae deletion strains, locus YKR091W, strain srl3, active compounds read low 0.95 | S. cerevisiae deletion strains, locus YLR102C, strain apc9, active compounds read low 0.943 | S. cerevisiae deletion strains, locus YLR342W, strain FKS1, active compounds read low 0.945 | S. cerevisiae deletion strains, locus YLR357W, strain rsc2, active compounds read low 1.11 | S. cerevisiae deletion strains, locus YLR371W, strain rom2, active compounds read low 0.98 | S. cerevisiae deletion strains, locus YLR384C, strain iki3, active compounds read low 0.932 | S. cerevisiae deletion strains, locus YMR125W, strain sto1, active compounds read low 0.963 | S. cerevisiae deletion strains, locus YMR231W, strain pep5, active compounds read low 0.94 | S. cerevisiae deletion strains, locus YMR307W, strain GAS1, active compounds read low 0.806 | S. cerevisiae deletion strains, locus YNL071W, strain lat1, active compounds read low 0.958 | S. cerevisiae deletion strains, locus YNL322C, strain KRE1 (second series), active compounds read low 0.981 | S. cerevisiae deletion strains, locus YOR316C, strain cot1, active compounds read low 0.938 | S. cerevisiae deletion strains, locus YPL241C, strain CIN2, active compounds read low 0.935 | S. cerevisiae deletion strains, locus YPR141C, strain kar3, active compounds read low 1 | S. cerevisiae deletion strains, locus YPR163C, strain tif3, active compounds read low 0.964
active: S. cerevisiae deletion strains, locus YKL009W, strain mrt4, active compounds read low 0.811 | S. cerevisiae deletion strains, locus YKL085W, strain MDH1 (second series), active compounds read low 0.899 | S. cerevisiae deletion strains, locus YKL085W, strain MDH1, active compounds read low 0.899 | S. cerevisiae deletion strains, locus YKL160W, strain elf1, active compounds read low 0.597 | S. cerevisiae deletion strains, locus YKL190W, strain CNB1, active compounds read low 0.717 | S. cerevisiae deletion strains, locus YKR001C, strain vps1, active compounds read low 0.292 | S. cerevisiae deletion strains, locus YLL001W, strain dnm1, active compounds read low 0.603 | S. cerevisiae deletion strains, locus YLL026W, active compounds read low 0.707 | S. cerevisiae deletion strains, locus YLL041C, strain sdh2, active compounds read low 0.897 | S. cerevisiae deletion strains, locus YLR027C, strain aat2, active compounds read low 0.604 | S. cerevisiae deletion strains, locus YLR039C, strain RIC1, active compounds read low 0.601 | S. cerevisiae deletion strains, locus YLR058C, strain SHM2, active compounds read low 0.538 | S. cerevisiae deletion strains, locus YLR113W, strain HOG1, active compounds read low 0.506 | S. cerevisiae deletion strains, locus YLR221C, strain rsa3, active compounds read low 0.634 | S. cerevisiae deletion strains, locus YLR258W, strain gsy2, active compounds read low 0.603 | S. cerevisiae deletion strains, locus YLR262C, strain YPT6 (second series), active compounds read low 0.573 | S. cerevisiae deletion strains, locus YLR262C, strain YPT6, active compounds read low 0.604 | S. cerevisiae deletion strains, locus YLR268W, strain sec22, active compounds read low 0.622 | S. cerevisiae deletion strains, locus YLR320W, strain mms22, active compounds read low 0.507 | S. cerevisiae deletion strains, locus YLR330W, strain CHS5, active compounds read low 0.826 | S. cerevisiae deletion strains, locus YLR342W, strain FKS1 (second series), active compounds read low 0.662 | S. cerevisiae deletion strains, locus YLR370C, strain arc18, active compounds read low 0.803 | S. cerevisiae deletion strains, locus YLR418C, strain cdc73, active compounds read low 0.723 | S. cerevisiae deletion strains, locus YML016C, strain PPZ1, active compounds read low 0.714 | S. cerevisiae deletion strains, locus YML032C, strain rad52, active compounds read low 0.37 | S. cerevisiae deletion strains, locus YML120C, strain ndi1, active compounds read low 0.439 | S. cerevisiae deletion strains, locus YML124C, strain tub3, active compounds read low 0.84 | S. cerevisiae deletion strains, locus YMR058W, strain fet3, active compounds read low 0.69 | S. cerevisiae deletion strains, locus YMR078C, strain ctf18, active compounds read low 0.642 | S. cerevisiae deletion strains, locus YMR129W, active compounds read low 0.844 | S. cerevisiae deletion strains, locus YMR205C, strain PFK2, active compounds read low 0.669 | S. cerevisiae deletion strains, locus YMR223W, strain ubp8, active compounds read low 0.579 | S. cerevisiae deletion strains, locus YMR263W, strain SAP30, active compounds read low 0.746 | S. cerevisiae deletion strains, locus YNL067W, strain RPL9B, active compounds read low 0.477 | S. cerevisiae deletion strains, locus YNL128W, strain TEP1, active compounds read low 0.76 | S. cerevisiae deletion strains, locus YNL153C, strain GIM3, active compounds read low 0.701 | S. cerevisiae deletion strains, locus YNL183C, strain NPR1, active compounds read low 0.483 | S. cerevisiae deletion strains, locus YNL209W, strain ssb2, active compounds read low 0.729 | S. cerevisiae deletion strains, locus YNL233W, strain BNI4, active compounds read low 0.707 | S. cerevisiae deletion strains, locus YNL248C, strain rpa49, active compounds read low 0.599 | S. cerevisiae deletion strains, locus YNL250W, strain rad50, active compounds read low 0.782 | S. cerevisiae deletion strains, locus YNL271C, strain bni1, active compounds read low 0.891 | S. cerevisiae deletion strains, locus YNL298W, strain CLA4, active compounds read low 0.858 | S. cerevisiae deletion strains, locus YNL307C, strain MCK1, active compounds read low 0.439 | S. cerevisiae deletion strains, locus YNL322C, strain KRE1, active compounds read low 0.771 | S. cerevisiae deletion strains, locus YNR049C, strain mso1, active compounds read low 0.899 | S. cerevisiae deletion strains, locus YNR052C, strain pop2, active compounds read low 0.732 | S. cerevisiae deletion strains, locus YOL006C, strain TOP1, active compounds read low 0.475 | S. cerevisiae deletion strains, locus YOL012C, strain htz1 2.2 [resistant] | S. cerevisiae deletion strains, locus YOL147C, strain pex11, active compounds read low 0.832 | S. cerevisiae deletion strains, locus YOR001W, strain rrp6, active compounds read low 0.508 | S. cerevisiae deletion strains, locus YOR061W, strain CKA2, active compounds read low 0.744 | S. cerevisiae deletion strains, locus YOR069W, strain VPS5, active compounds read low 0.825 | S. cerevisiae deletion strains, locus YOR070C, strain gyp1, active compounds read low 0.732 | S. cerevisiae deletion strains, locus YOR080W, strain dia2, active compounds read low 0.816 | S. cerevisiae deletion strains, locus YOR083W, strain WHI5, active compounds read low 0.56 | S. cerevisiae deletion strains, locus YOR106W, strain vam3, active compounds read low 0.529 | S. cerevisiae deletion strains, locus YOR136W, strain idh2, active compounds read low 0.866 | S. cerevisiae deletion strains, locus YOR144C, strain elg1, active compounds read low 0.766 | S. cerevisiae deletion strains, locus YOR184W, strain ser1, active compounds read low 0.535 | S. cerevisiae deletion strains, locus YOR231W, strain MKK1, active compounds read low 0.41 | S. cerevisiae deletion strains, locus YOR265W, strain rbl2, active compounds read low 0.851 | S. cerevisiae deletion strains, locus YOR270C, strain vph1, active compounds read low 0.577 | S. cerevisiae deletion strains, locus YOR290C, strain snf2, active compounds read low 0.379 | S. cerevisiae deletion strains, locus YPL051W, strain arl3, active compounds read low 0.628 | S. cerevisiae deletion strains, locus YPL055C, strain LGE1, active compounds read low 0.572 | S. cerevisiae deletion strains, locus YPL078C, strain atp4, active compounds read low 0.727 | S. cerevisiae deletion strains, locus YPL106C, strain sse1, active compounds read low 0.779 | S. cerevisiae deletion strains, locus YPL240C, strain hsp82, active compounds read low 0.618 | S. cerevisiae deletion strains, locus YPL256C, strain CLN2, active compounds read low 0.499 | S. cerevisiae deletion strains, locus YPR119W, strain clb2, active compounds read low 0.85 | S. cerevisiae deletion strains, locus YPR167C, strain met16, active compounds read low 0.699 | S. cerevisiae deletion strains, strain wtn01, active compounds read low 0.549 | S. cerevisiae strains, strain wild type, active compounds read low 0.698
